Experimental data as given in article PMC7862700, “An all-to-all approach to the identification of sequence-specific readers for epigenetic DNA modifications on cytosine”.

Legend:
Test in all cases: DAPPL (digital affinity profiling via proximity ligation, sequencing); 10 mM Tris-HCl pH 7.5, 50 mM NaCl, 1 mM DTT, 4% glycerol, room temperature, 30 min; GST-TFs on glutathione beads, 16-mer random dsDNA library, 0.1% formaldehyde crosslink after washing; high values mean tight binding
Conditions in all cases: protein: recombinant; tags: N-terminal GST; dsDNA, one strand shown
[1] = biological target: T1, ERF (Homo sapiens, UniProt P50548 1-548)
T1 sequence: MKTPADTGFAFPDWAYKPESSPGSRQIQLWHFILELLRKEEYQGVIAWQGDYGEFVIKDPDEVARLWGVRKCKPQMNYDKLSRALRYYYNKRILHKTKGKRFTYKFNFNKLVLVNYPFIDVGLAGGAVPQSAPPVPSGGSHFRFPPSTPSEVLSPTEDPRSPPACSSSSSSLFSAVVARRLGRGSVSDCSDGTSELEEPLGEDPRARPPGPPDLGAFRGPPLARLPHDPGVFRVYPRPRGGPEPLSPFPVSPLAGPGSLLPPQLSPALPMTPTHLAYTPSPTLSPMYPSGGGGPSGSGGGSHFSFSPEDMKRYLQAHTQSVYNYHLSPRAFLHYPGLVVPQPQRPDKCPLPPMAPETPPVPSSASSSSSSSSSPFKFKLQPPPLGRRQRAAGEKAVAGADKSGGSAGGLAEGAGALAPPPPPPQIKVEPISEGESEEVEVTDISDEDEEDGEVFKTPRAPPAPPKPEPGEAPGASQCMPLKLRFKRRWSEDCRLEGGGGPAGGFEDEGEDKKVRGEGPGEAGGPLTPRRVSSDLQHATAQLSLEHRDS
Procedure, shortened: (§1)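 Binding signal is given per hexamer as its read frequency for a factor divided by its frequency in the tag-only sample. GST-fused human transcription factors were expressed in yeast, captured on glutathione beads, barcoded with DNA and pooled with that sample, then incubated with 200 nmole of a 16-mer random double-stranded DNA library in Tris/NaCl/DTT/glycerol buffer for 30 min at room temperature. The pools were then washed, crosslinked, proximity-ligated, amplified by PCR and sequenced on an Illumina NextSeq500.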

[2] = biological target: T2, ETV3L (Homo sapiens, UniProt Q6ZN32 1-361)
T2 sequence: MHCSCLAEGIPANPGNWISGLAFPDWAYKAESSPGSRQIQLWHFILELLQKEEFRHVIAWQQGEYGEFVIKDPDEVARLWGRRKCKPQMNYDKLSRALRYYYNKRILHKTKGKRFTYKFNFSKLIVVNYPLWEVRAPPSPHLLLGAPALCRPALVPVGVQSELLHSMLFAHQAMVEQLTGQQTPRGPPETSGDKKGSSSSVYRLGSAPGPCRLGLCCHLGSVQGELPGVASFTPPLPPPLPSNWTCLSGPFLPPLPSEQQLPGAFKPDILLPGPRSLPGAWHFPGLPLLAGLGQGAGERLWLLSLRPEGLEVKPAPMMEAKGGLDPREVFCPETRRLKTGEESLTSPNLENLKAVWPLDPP
Procedure, shortened: as §1

[3] = biological target: T3, ETS2 (Homo sapiens, UniProt P15036 1-469)
T3 sequence: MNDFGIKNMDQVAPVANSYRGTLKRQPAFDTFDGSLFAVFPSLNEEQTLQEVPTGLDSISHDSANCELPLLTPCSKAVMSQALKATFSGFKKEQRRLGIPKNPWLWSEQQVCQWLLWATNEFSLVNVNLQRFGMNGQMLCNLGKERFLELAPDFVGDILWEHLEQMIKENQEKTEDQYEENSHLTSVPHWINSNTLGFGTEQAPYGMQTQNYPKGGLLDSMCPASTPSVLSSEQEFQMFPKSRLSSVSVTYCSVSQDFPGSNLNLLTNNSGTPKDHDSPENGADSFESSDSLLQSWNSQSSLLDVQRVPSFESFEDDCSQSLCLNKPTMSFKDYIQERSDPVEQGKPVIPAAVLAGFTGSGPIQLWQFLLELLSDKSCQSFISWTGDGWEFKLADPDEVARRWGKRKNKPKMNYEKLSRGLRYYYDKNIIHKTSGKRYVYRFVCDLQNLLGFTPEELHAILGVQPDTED
Procedure, shortened: as §1

[4] = biological target: T4, SPDEF (Homo sapiens, UniProt O95238 1-335)
T4 sequence: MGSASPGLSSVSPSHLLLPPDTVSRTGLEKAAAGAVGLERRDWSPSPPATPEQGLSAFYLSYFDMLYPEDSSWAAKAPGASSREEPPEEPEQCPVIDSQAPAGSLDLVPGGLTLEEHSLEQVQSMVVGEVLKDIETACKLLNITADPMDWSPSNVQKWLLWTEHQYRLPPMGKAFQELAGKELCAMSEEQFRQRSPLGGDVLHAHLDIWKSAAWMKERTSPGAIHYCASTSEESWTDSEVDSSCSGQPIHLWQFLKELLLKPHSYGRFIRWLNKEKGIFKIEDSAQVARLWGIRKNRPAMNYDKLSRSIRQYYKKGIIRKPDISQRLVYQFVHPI
Procedure, shortened: as §1

[5] = biological target: T5, ETV7 (Homo sapiens, UniProt Q9Y603 1-341)
T5 sequence: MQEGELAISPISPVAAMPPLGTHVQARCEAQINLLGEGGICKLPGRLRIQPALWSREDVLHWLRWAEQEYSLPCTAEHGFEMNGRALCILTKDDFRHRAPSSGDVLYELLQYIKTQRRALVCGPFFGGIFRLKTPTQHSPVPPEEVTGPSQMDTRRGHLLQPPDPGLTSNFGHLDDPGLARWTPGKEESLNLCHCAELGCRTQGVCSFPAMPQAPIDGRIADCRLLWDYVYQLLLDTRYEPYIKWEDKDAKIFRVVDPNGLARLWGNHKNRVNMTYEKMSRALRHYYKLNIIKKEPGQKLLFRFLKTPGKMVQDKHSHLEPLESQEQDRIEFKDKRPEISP
Procedure, shortened: as §1

[6] = biological target: T6, ELF5 (Homo sapiens, UniProt Q9UKW6-2 1-255)
T6 sequence: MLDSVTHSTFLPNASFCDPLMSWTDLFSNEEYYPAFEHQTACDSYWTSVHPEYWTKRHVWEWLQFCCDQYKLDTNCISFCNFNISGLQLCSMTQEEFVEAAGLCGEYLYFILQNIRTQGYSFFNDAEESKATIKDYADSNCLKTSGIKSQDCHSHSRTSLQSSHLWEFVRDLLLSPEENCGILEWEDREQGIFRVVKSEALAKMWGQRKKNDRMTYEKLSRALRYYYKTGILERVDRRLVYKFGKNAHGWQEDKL
Procedure, shortened: as §1

[7] = biological target: T7, ETV3 (Homo sapiens, UniProt P41162-2 1-143)
T7 sequence: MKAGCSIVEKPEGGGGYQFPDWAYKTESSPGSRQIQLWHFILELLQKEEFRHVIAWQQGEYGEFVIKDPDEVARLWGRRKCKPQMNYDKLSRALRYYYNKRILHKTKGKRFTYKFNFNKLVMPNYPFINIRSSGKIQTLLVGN
Procedure, shortened: as §1

[8] = biological target: ETV6 (Homo sapiens, UniProt P41212 1-452)
ETV6, sequence (P41212 whole entry): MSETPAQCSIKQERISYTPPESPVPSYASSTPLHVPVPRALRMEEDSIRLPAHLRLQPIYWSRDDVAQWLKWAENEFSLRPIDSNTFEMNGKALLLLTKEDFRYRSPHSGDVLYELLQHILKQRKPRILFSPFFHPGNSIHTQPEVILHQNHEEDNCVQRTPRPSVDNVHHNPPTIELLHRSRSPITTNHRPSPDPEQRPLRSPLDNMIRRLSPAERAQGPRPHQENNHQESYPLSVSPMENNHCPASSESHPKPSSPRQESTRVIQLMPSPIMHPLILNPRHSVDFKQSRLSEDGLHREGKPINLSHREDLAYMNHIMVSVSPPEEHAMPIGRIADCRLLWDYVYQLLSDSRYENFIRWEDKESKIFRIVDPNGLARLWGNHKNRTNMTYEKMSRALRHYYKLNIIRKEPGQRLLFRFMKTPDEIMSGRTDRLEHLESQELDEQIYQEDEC
Procedure, shortened: as §1

Sequence | binding signal [1] | binding signal [2] | binding signal [3] | binding signal [4] | binding signal [5] | binding signal [6] | binding signal [7] | binding signal [8]
AACCTA | 1.03 fold enrichment (6-mer frequency, TF over GST control) | 1.05 fold enrichment (6-mer frequency, TF over GST control) | 1.11 fold enrichment (6-mer frequency, TF over GST control) | 1.08 fold enrichment (6-mer frequency, TF over GST control) | 1.03 fold enrichment (6-mer frequency, TF over GST control) | 1.07 fold enrichment (6-mer frequency, TF over GST control) | 1.07 fold enrichment (6-mer frequency, TF over GST control) | 1.1 fold enrichment (6-mer frequency, TF over GST control)
CGTATT | 1.08 fold enrichment (6-mer frequency, TF over GST control) | 1.09 fold enrichment (6-mer frequency, TF over GST control) | 1.18 fold enrichment (6-mer frequency, TF over GST control) | 1.16 fold enrichment (6-mer frequency, TF over GST control) | 1.07 fold enrichment (6-mer frequency, TF over GST control) | 1.14 fold enrichment (6-mer frequency, TF over GST control) | 1.16 fold enrichment (6-mer frequency, TF over GST control) | 1.22 fold enrichment (6-mer frequency, TF over GST control)
TAATTA | 1.24 fold enrichment (6-mer frequency, TF over GST control) | 1.23 fold enrichment (6-mer frequency, TF over GST control) | 1.34 fold enrichment (6-mer frequency, TF over GST control) | 1.24 fold enrichment (6-mer frequency, TF over GST control) | 1.35 fold enrichment (6-mer frequency, TF over GST control) | 1.2 fold enrichment (6-mer frequency, TF over GST control) | 1.19 fold enrichment (6-mer frequency, TF over GST control) | 1.36 fold enrichment (6-mer frequency, TF over GST control)
AAAGTA | 1.11 fold enrichment (6-mer frequency, TF over GST control) | 1.18 fold enrichment (6-mer frequency, TF over GST control) | 1.17 fold enrichment (6-mer frequency, TF over GST control) | 1.13 fold enrichment (6-mer frequency, TF over GST control) | 1.21 fold enrichment (6-mer frequency, TF over GST control) | 1.18 fold enrichment (6-mer frequency, TF over GST control) | 1.14 fold enrichment (6-mer frequency, TF over GST control) | 1.15 fold enrichment (6-mer frequency, TF over GST control)
CTTCAC | 1.44 fold enrichment (6-mer frequency, TF over GST control) | 1.44 fold enrichment (6-mer frequency, TF over GST control) | 1.36 fold enrichment (6-mer frequency, TF over GST control) | 1.4 fold enrichment (6-mer frequency, TF over GST control) | 1.45 fold enrichment (6-mer frequency, TF over GST control) | 1.38 fold enrichment (6-mer frequency, TF over GST control) | 1.45 fold enrichment (6-mer frequency, TF over GST control) | 1.43 fold enrichment (6-mer frequency, TF over GST control)
GCGCTT | 1.42 fold enrichment (6-mer frequency, TF over GST control) | 1.3 fold enrichment (6-mer frequency, TF over GST control) | 1.37 fold enrichment (6-mer frequency, TF over GST control) | 1.2 fold enrichment (6-mer frequency, TF over GST control) | 1.34 fold enrichment (6-mer frequency, TF over GST control) | 1.31 fold enrichment (6-mer frequency, TF over GST control) | 1.42 fold enrichment (6-mer frequency, TF over GST control) | 1.33 fold enrichment (6-mer frequency, TF over GST control)
GTAAAC | 1.27 fold enrichment (6-mer frequency, TF over GST control) | 1.18 fold enrichment (6-mer frequency, TF over GST control) | 1.28 fold enrichment (6-mer frequency, TF over GST control) | 1.17 fold enrichment (6-mer frequency, TF over GST control) | 1.18 fold enrichment (6-mer frequency, TF over GST control) | 1.22 fold enrichment (6-mer frequency, TF over GST control) | 1.3 fold enrichment (6-mer frequency, TF over GST control) | 1.21 fold enrichment (6-mer frequency, TF over GST control)
ATGACA | 1.31 fold enrichment (6-mer frequency, TF over GST control) | 1.28 fold enrichment (6-mer frequency, TF over GST control) | 1.33 fold enrichment (6-mer frequency, TF over GST control) | 1.31 fold enrichment (6-mer frequency, TF over GST control) | 1.44 fold enrichment (6-mer frequency, TF over GST control) | 1.24 fold enrichment (6-mer frequency, TF over GST control) | 1.39 fold enrichment (6-mer frequency, TF over GST control) | 1.34 fold enrichment (6-mer frequency, TF over GST control)
